# From PubChem BioAssay
# In the library only some 19% were active in any assay of this set; here they are far more common.
# ELG1 repair inh: inhibitors of ELG1-dependent DNA repair in HEK293T cells | HEK293T ELG1-luciferase reporter, luminescence, 16 h; DNA damage induced by 5-fluorouridine | Potency, µM (titrated, usually from 46.1 µM), for inactives: at the top dose activity change, negative = inhibition, usual class: inhibitors | hit rate 2.3% among 330,000; also: potency is read from the fitted curve at half-maximal effect; nearly all actives have a fitted effect of over 55% in size
#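 Quantitative HTS, concentration-response format. 2,000 cells/well co-treated with 5-fluorouridine and compound, 16 hr in 5% CO2 at 37 °C; ONE-Glo luminescence read after 30 min.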
# TDP1 cell noCPT: qHTS for Inhibitors of human tyrosyl-DNA phosphodiesterase 1 (TDP1): qHTS in cells in absence of CPT; Potency, µM (top dose mostly 46.2 µM), inactives show at the top dose activity change, negative = growth inhibition, most hits filed as inhibitors; DT40 Tdp1-/- hTDP1 cells, no CPT, ATP luminescence, 48 h; hit rate 15% among 420,000; AID 686978, 2013; also: potency is read from the fitted curve at half-maximal effect; nearly all actives have a fitted effect of over 55% in size
#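 No-CPT arm: Tdp1-/-;hTDP1 DT40 cells (400/well) plus compounds, incubated ≥48 hr at 37 °C. Readout CellTiter-Glo luminescence.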
# DT40 TDP1 CPT: growth inhibition of DT40 Tdp1-/-;hTDP1 cells with camptothecin (screen for TDP1 inhibitors). hit rate 12% among 420,000. AID 686979. chicken DT40 Tdp1-/-;hTDP1 cells + 20 nM CPT, ATP luminescence, 48 h. Potency, µM (doses to about 46.2 µM), without a hit: top-dose activity change, negative = growth inhibition, usual class: inhibitors; also: potency is read from the fitted curve at half-maximal effect; nearly all actives have a fitted effect of over 55% in size
#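 Cell growth measured by CellTiter-Glo luminescence after a minimum 48 h, 37 C compound exposure with 20 nM CPT in Tdp1-knockout DT40 cells stably expressing hTDP1, seeded 400/well; qHTS titration format.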
# IL-1B inflam inh: blocks inflammasome-driven IL-1 beta release. THP-1 LPS/ATP IL-1B secretion, AlphaLISA, 16 h; hits give low values. activity change, % at 57.5 µM. hit rate 4.7% among 360,000; in the data active = activity change below about -50%; inconclusive = mostly about -30% to -49%
#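 Secreted IL-1B measured by AlphaLISA bead assay after 16 h compound exposure of THP-1 cells; compounds (final up to 57.5 uM) added 1 h before LPS (250 ng/mL) and ATP (1.25 mM) stimulation; lower signal means less secretion.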
# HT1080 IDH1KD tx: toxicity to HT-1080 IDH1 knockdown cells (counter line). Potency, µM (top dose mostly 46.1 µM), without a hit: top-dose activity, negative = toxicity, hits mostly cytotoxic. hit rate 2% among 360,000. HT-1080 IDH1 knockdown viability, ATP luminescence, 48 h;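 also: potency is read from the fitted curve at half-maximal effect; 0% = DMSO wells and -100% = cell-free medium wells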
#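 After a 2 h attachment period, IDH1KD HT-1080 cells took pin-transferred compound for 48 h at 37 °C; ATP-based luminescence after 10 min room-temperature reagent incubation reported viability.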
# HT1080-NT tox: kills 2HG-producing HT-1080-NT fibrosarcoma cells. HT-1080-NT fibrosarcoma viability, CellTiter-Glo ATP luminescence, 48 h. Potency, µM (top dose mostly 46.1 µM), for the others: at the top dose activity, negative = less viability, actives largely listed as cytotoxic. hit rate 1.6% among 360,000. AID 686970;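 also: NT is the 2HG producing partner of a matched IDH1 knockdown line; potency is read from the fitted curve at half-maximal effect; 0% = DMSO-treated cells and -100% = media-only wells without cells; nearly all actives have a fitted effect of over 55% in size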
#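 Read-out is CellTiter-Glo luminescence after 10 minutes at room temperature, following 48 hours' compound treatment of HT-1080-NT cells (750 cells/well, RPMI, 5% FBS, 37 degrees C).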
# * = called active by the depositor; u = inconclusive; x = no result given; [ ] = dose if it differs, or a comment. Unless noted, calls follow the shape of the dose curve; as a rule, active = well fitted curve in the direction sought with a large enough effect; inconclusive = small, poorly fitted or top-dose-only effect, or another doubt; inactive = no such curve, though single readings can be large; an effect the other way counts as inactive or inconclusive. Unless noted, % is scaled to controls: 0 for no effect and ±100 for the full control effect.
SMILES,ELG1 repair inh,TDP1 cell noCPT,DT40 TDP1 CPT,IL-1B inflam inh,HT1080 IDH1KD tx,HT1080-NT tox
CCc1ccccc1NC(=O)CSc1nc2n[nH]c(C)c2c(=N)n1-c1cccc(OC)c1,u,23µM*,16µM*,-6,u,-29%
Cc1cccc(NC(=O)C2CCC(CNS(=O)(=O)c3ccc4c(c3)CCCC(=O)N4)CC2)c1C (stereo not given),x,-26%,u,x,x,x
COc1cc2nc(Nc3ccc(F)cc3)nc(N)c2cc1OC,u,4.6µM*,6.5µM*,x,7%,1%
O=C(NCc1ccco1)C1CCN(C(=O)N2CCOc3ccccc32)CC1,x,-14%,-1%,x,x,x
Cc1ccc(N2C(=O)CCC2=O)c(C)c1,x,-2%,4%,-6,20%,17%
O=C(CS(=O)(=O)c1c[nH]c2ccccc12)N1CCc2ccccc21,0%,-22%,6%,-24,-2%,-2%
Cc1ccc(NC(=O)CSc2ccc(-c3ccccn3)nn2)cc1F,u,12µM*,16µM*,108,-28%,-5%
Cc1ccc(NC(=O)/C(C#N)=C/c2cc(C)n(-c3ccc(Br)cc3)c2C)cc1C,x,5.8µM*,4.6µM*,x,x,x
COCCNc1cc(-c2ccccc2C(F)(F)F)ncn1,x,-23%,-18%,x,x,x
CCC(CC)C(=O)Nc1nnc(SCC(=O)N2CCN(c3ccccc3OC)CC2)s1,u,21µM*,21µM*,-15,-9%,-11%
CCCCn1c(C2CCCCC2)nc2cc3[nH]c(=O)c(C(C)C)nc3cc21,-15%,u,u,24,-2%,-4%
CCN(CC(=O)Nc1ccc2c(c1)OCCO2)c1nc(-c2cccnc2)nc2ccccc12,13µM*,23µM*,u,-30,-14%,-1%
Cc1nc2ccccn2c1C(=O)N=Nc1c(O)n(CCC(C)C)c2ccccc12,9.2µM*,7.3µM*,7.3µM*,16,-2%,-2%
O=C(/C=C/c1cccc(F)c1)N(c1ccccn1)C1CCCCC1,-13%,u,13µM*,6,14%,14%
Cc1nc2c(OCCOc3ccccc3)cccn2c1N(C)C(=O)CCC1CCCC1,x,u,u,146,-12%,-20%
CC(C)N1C(=O)/C(=C\c2nc3ccccc3c(=O)[nH]2)c2ccccc21,u,29µM*,u,-100*,u,u
O=C(NCc1ccc2c(c1)OCO2)c1cc(=O)[nH]c2ccccc12,-1%,-18%,-8%,16,3%,-5%
Cc1ccc(NC(=O)c2oc3ccc(S(=O)(=O)N(C)C4CCCCC4)cc3c2C)c(C)c1,x,15µM*,u,x,x,x
Cc1ccc(C)c(NC(=O)CN(C)C(=O)c2ccc(-c3cccc(C(F)(F)F)c3)o2)c1,-26%,15µM*,u,-16,5%,-3%
Cc1ccc(OC(C)C(=O)N2CCc3ccccc32)c([N+](=O)[O-])n1 (stereo not given),x,-2%,1%,1,0%,7%
CC(=O)N1C[C@H]2CON(C)[C@H]2C[C@H]1c1ccc(-c2ccccc2)cc1,x,u,u,8,-2%,-5%
O=C(CNC(=O)c1ccc(F)cc1)N/N=C/c1cc(Br)ccc1OC(=O)/C=C/c1ccco1,u,2.6µM*,9.2µM*,149,u,u
Clc1ccc(C(c2ccccc2)N2CCN(c3ccccn3)CC2)cc1 (stereo not given),u,18µM*,u,11,-9%,-18%
Clc1ccc(CNc2ccc3nnc(-c4ccccc4)n3n2)cc1,-4%,4.1µM*,2.1µM*,-7,7%,-4%
COc1ccc([C@H]2C[C@H](O)[C@@H](n3cc(C4CC4)nn3)CN2C(=O)C2CCCCC2)cc1,x,-1%,3%,7,3%,9%
